# Laboratory results reported in PubChem BioAssay (EPA / NIEHS).
# Activity calls are given as the source filed them. How the source made its calls: active means hit-call score of the fitted dose curve at least 0.9, where 1 is the maximum; inactive means score below 0.9.
# Read-out: Apolipoprotein A-V (APOA5) gene, APOA5 (gene 116519)
# Assay: LTEA_HepaRG_APOA5: Life Technologies and Expression Analysis (LTEA) Assay for Apolipoprotein A-V (APOA5) gene using HepaRG (AID 2283474)
# Settings: mRNA level, 48 h; actives raise or lower the signal
# Method: LTEA_HepaRG is a cell based, multiplexed-readout assay that uses HepaRG, a human liver cell line, with measurements taken at 48 hours after chemical dosing on a 96-well plate.LTEA_HepaRG_APOA5 is one of 102 assay component(s) measured in the LTEA HepaRG cell culture assay. It is a marker of Steatosis.Data from the assay component LTEA_HepaRG_APOA5 was analyzed into 1 endpoint. This assay endpoint, LTEA_HepaRG_APOA5, was analyzed with bidirectional fitting relative to DMSO as the negative control and baseline of activity. Using a type of inducible reporter, measures of mRNA induction for gain or loss-of-signal activity can be used to understand regulation of transcription factor activity. To generalize the intended target to other relatable targets, this assay endpoint is annotated to the apolipoprotein intended target family, where the subfamily is Steatosis.
# A total of 1060 chemcials from the ToxCast library were tested in eight-point concentration-response experiments. Cell culture and cytotoxicity assays were conducted at Thermo Fisher Scientific's Custom Services facility (Madison, WI). A single lot of human HepaRG cells (Thermo Fisher Scientific, Frederick, MD) was used for the cell culture experiments. 96-well format collagen type I coated plates of human HepaRG cells were prepared using established methods. Briefly, cryopreserved HepaRG cells were thawed, plated at a density of approximately 100,000 cells/well in HepaRG Thaw, Plate, and General Purpose media (HPRG770, Thermo Fisher Scientific), and incubated for 48 hours. 0.5% DMSO was selected as vehicle control to balance the requisite need of DMSO in HepaRG cultures to maintain differentiation (for example, baseline metabolism, proportions of hepatocytes vs. cholangiocytes), while enabling further hepatic receptor pathway activation (for example, PXR and CAR) in response to chemical exposure. 48 hours after plating, the culture medium was replaced with HepaRG Serum-Free Incudtion Media. Cells were exposed to each test chemical in duplicate and maintained in CO2 incubators for another 48 hours. Chemical plates were thawed to room temperature and 200x concentrations of treatment groups were prepared. 8-point conentration-reponse curves were made with the highest exposure at 100 uM, followed by half-log dilutions, all in 0.5% DMSO. Each test plate contained variouse controls, induction positive controls (1mM phenobarbital), cytotoxicity positive controls ([…] aflatoxin B1), vehicle controls (0.5% DMSO), and total lysis controls (0.5% DMSO). Cell morphology images were taken using an Essen IncuCyte FLR automated microscope, with six 96-well plates imaged in about 24 minutes. Images were captured and exported and JPEG files. Spent culture media was transfered to black-well plates for the LDH assay, and remaining media was sorted at -80 C for later use. Cells were treated with RLT buffer and frozen until shipped for gene expression analysis. Total RNA was isolated from the cell suspension in 75 uL of Buffer RLT (Qiagen, Germantown, MD 20874) by Quintiles/Expression Analysis (Durham, NC) using a custom isolation procedure. Total RNA from each plate well was transferred to a preamplification plate. Fluidigm's 96.96 Dynamic ArrayTM (Fluidigm, Amsterdam, the Netherlands) technology was used for gene expression analyses by quantitative reverse transcription polymerase chain reaction (qRT-PCR, performed by Quintiles/Expression Analysis, Durham, NC)89. Standard TaqManTM Assays (Applied Biosystems/ThermoFisher Scientific, Foster City, CA) were used to assess the expression of 93 genes selected based on their selectivity and sensitivity to important hepatic receptors known to be modulated by environmental chemicals; importance in human hepatocyte functionality; and hepatotoxicity. […]
SMILES,outcome,AC50
CCCCC(CC)COC(=O)c1ccccc1C(=O)O (stereo not given),inactive,–
N[C@@H](Cc1cc(I)c(Oc2ccc(O)c(I)c2)c(I)c1)C(=O)O,–,69.9 µM (active)
CCOC(=O)C(C)Oc1ccc(Oc2cnc3cc(Cl)ccc3n2)cc1 (stereo not given),inactive,–
CCOC(=O)C(C)Oc1ccc(Oc2nc3ccc(Cl)cc3o2)cc1 (stereo not given),–,11.5 µM (active)
O=C(O)C1(C(=O)Nc2ccc(Cl)cc2Cl)CC1,–,74.9 µM (active)
CCNc1nc(N)nc(Cl)n1,inactive,–
CCOC(=O)c1ccc(O)cc1,inactive,–
CCCCOCCOCCOCc1cc2c(cc1CCC)OCO2,inactive,–
Oc1ccc(C(c2ccc(O)cc2)C(Cl)(Cl)Cl)cc1,–,79.7 µM (active)
CSC(=O)c1cccc2nnsc12,inactive,–
CCCOC(=O)NCCCN(C)C,inactive,–
CCCCCCC(C)OC(=O)COc1nc(F)c(Cl)c(N)c1Cl (stereo not given),inactive,–
C#C[C@]1(O)CC[C@H]2[C@@H]3CCC4=CC(=O)CC[C@@H]4[C@H]3CC[C@@]21CC,inactive,–
COC(=O)CSc1cc(N=c2sc(=O)n3n2CCCC3)c(F)cc1Cl,inactive,–
CCCOC(=O)c1ccc(C(=O)OCCC)nc1,inactive,–
Cc1nn(C)c(Oc2ccccc2)c1C=NOCc1ccc(C(=O)OC(C)(C)C)cc1,–,29.9 µM (active)
OB(O)O,inactive,–
CC1(C)C(C=C(Cl)Cl)C1C(=O)OCc1cccc(Oc2ccccc2)c1 (stereo not given),inactive,–
CCCCOC(=O)C(C)Oc1ccc(Oc2ccc(C(F)(F)F)cn2)cc1 (stereo not given),inactive,–
C[C@]12C[C@H](O)[C@H]3[C@@H](CCC4=CC(=O)CC[C@@]43C)[C@@H]1CC[C@@H]2C(=O)CO,inactive,–

SMILES,outcome,AC50
COc1c(Cl)ccc(Cl)c1C(=O)O,inactive,–
CCOC(=O)NCCOc1ccc(Oc2ccccc2)cc1,–,85.8 µM (active)
CC(C)(c1ccc(O)cc1)c1ccc(O)cc1,inactive,–
O=C(Nc1ccc([N+](=O)[O-])cc1Cl)c1cc(Cl)ccc1O,–,4.26 µM (active)
c1ccc2[nH]c(-c3cscn3)nc2c1,inactive,–
O=C(c1ccc(O)cc1O)c1ccc(O)cc1O,inactive,–
CC(C)(C)[C@@H](O)[C@@H](Cc1ccc(Cl)cc1)n1cncn1,inactive,–
CC(=O)[C@H]1CC[C@H]2[C@@H]3CCC4=CC(=O)CC[C@]4(C)[C@H]3CC[C@]12C,–,34 µM (active)
CCOC(=O)COc1cc(-n2ncc(C(F)(F)F)c(C)c2=O)c(F)cc1Cl,inactive,–
CCSC(=O)N(CC(C)C)CC(C)C,inactive,–
CCCCCOC(=O)COc1cc(N2C(=O)C3=C(CCCC3)C2=O)c(F)cc1Cl,inactive,–
CC(=O)S[C@@H]1CC2=CC(=O)CC[C@]2(C)[C@H]2CC[C@@]3(C)[C@@H](CC[C@@]34CCC(=O)O4)[C@H]12,–,61.8 µM (active)
CCCCOC(=O)[C@@H](C)Oc1ccc(Oc2ccc(C(F)(F)F)cn2)cc1,inactive,–
COCCO,inactive,–
C[C@]12CC[C@@H]3c4ccc(O)cc4C[C@@H](CCCCCCCCCS(=O)CCCC(F)(F)C(F)(F)F)[C@H]3[C@@H]1CC[C@@H]2O (stereo not given in full),–,50 µM (active)
CCN(Cc1c(F)cccc1Cl)c1c([N+](=O)[O-])cc(C(F)(F)F)cc1[N+](=O)[O-],–,26.7 µM (active)
O=C(O)c1ccccc1,inactive,–
COC(=O)c1ccc(I)cc1S(=O)(=O)NC(=O)Nc1nc(C)nc(OC)n1,inactive,–
CC(C)CCCCCCc1ccc(O)cc1,inactive,–
C#CCOC(=O)[C@@H](C)Oc1ccc(Oc2ncc(Cl)cc2F)cc1,inactive,–
